# SKKanGAS inh: blocks kanamycin growth of S. pyogenes SKKanGAS strain; BacTiter-Glo, 6 h; inhibition, % at 7.5 µM; 300,000 compounds, 1.3% hits; AID 1662;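 active means mean replicate score, as percent of positive control median, at least 50; inconclusive means mean below 50 but one replicate at or above 50; inactive means mean and every replicate below 50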;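 further: strain carries kanamycin resistance gene driven by streptokinase promoter and grows in 40 µg/ml kanamycin; loss of luminescence reflects streptokinase promoter inhibition or plain growth inhibition; 0% = median of DMSO wells and 100% = positive control at its reference dose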
# tim10-1 inh: inhibits growth of tim10-1 mutant yeast; S. cerevisiae tim10-1 ts strain growth, BacTiter-Glo, 24 h; 330,000 compounds, 2.2% hits; inhibition, % at 20 µM;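 active means inhibition of at least 40%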;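 further: mutant grown at 25 °C; 0% = DMSO wells with yeast and 100% = wells holding no yeast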
# NLRP3 yeast inh: blocks the NALP3 inflammasome reconstituted in yeast. 330,000 compounds, 0.39% hits. Yeast reconstituted NLRP3/ASC/caspase-1, beta-gal luminescence, 24 h. inhibition, % at 10 µM;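 active means inhibition of 50% or more; inactive means inhibition below 50%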;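 further: plate controls were induced DMSO wells for no effect and uninduced yeast grown without galactose for full effect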
# PfHsp90 set2: inhibits growth of yeast expressing Plasmodium falciparum Hsp90 | S. cerevisiae expressing PfHsp90, BacTiter-Glo ATP, 48 h; yeast lacking PDR1 and PDR3 efflux regulators | inhibition, % at 9.4 µM | 310,000 compounds, 0.32% hits;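 active means every replicate shows inhibition above about 80%, whatever the replicate mean, limit read from the data; inconclusive means mean inhibition reaches the set limit but some replicate falls short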;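 further: 0% = DMSO neutral controls and 100% = 20 µM radicicol positive controls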
# tim23-1 inh: inhibits growth of tim23-1 mutant yeast; S. cerevisiae tim23-1 growth, BacTiter-Glo luminescence, 24 h; inhibition, % at 20 µM; 330,000 compounds, 1.3% hits;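 active means growth inhibition of the mutant yeast at or above 50%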;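 further: temperature-sensitive mutant grown at 25 °C; plate controls were DMSO-treated mutant yeast for no effect and medium wells lacking yeast for full effect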
# TIM10 inh: TIM10 yeast growth inhibition; S. cerevisiae TIM10 strain growth, BacTiter-Glo luminescence, 24 h; inhibition, % at 10 µM; 330,000 compounds, 1.4% hits; AID 463195;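 active means inhibition of 40% or more at the single tested concentration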;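 further: wild-type TIM10 isogenic control strain grown at permissive 25 °C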
# Numbers without * were called inactive; ? = inconclusive; nt = no result shown. An excerpt weighted towards active compounds, which were near 4.6% of everything screened.
SMILES,SKKanGAS inh,tim10-1 inh,NLRP3 yeast inh,PfHsp90 set2,tim23-1 inh,TIM10 inh
CCC1(C)Cc2c(sc3nc(SC)[nH]c(=S)c23)CO1 (configuration not stated),85*,38,8,nt,34,37
Cc1cc(=O)[nH]c(N/N=C/c2c[nH]c3ccccc23)n1,-9,-14,-13,-32,2,-19
CSCC[C@H](NC(=O)c1nn(C)c(=O)c2ccccc12)c1nc2ccccc2[nH]1,74*,-11,13,13,2,-16
Cc1cc(C)c(C(=O)/C=C/C=C/c2ccccc2)c(=O)[nH]1,28,27,12,33,21,30
C=CCn1c(O)c(N=NC(=S)Nc2ccc(OC)cc2)c2ccccc21,56*,nt,nt,-66,nt,nt
COc1ccc2oc(C(=O)OCC(=O)NC3(C#N)CCCC3)c(C)c2c1,53*,6,-6,3,16,4
COc1ccccc1-c1sc2cc3c(cc2c1-c1ccc(O)cc1)OCO3,nt,-10,13,107*,49,14
O=C(NCCc1ccccc1)/C(=C\c1ccccc1)NC(=O)c1ccco1,26,7,6,9,-6,6
Cc1ccc(/C=N/NC(=O)CN2CCN(S(=O)(=O)c3ccc(Br)cc3)CC2)s1,17,3,10,-4,38,7
O=C(NN1C(=O)/C(=C\c2ccc(O)c([N+](=O)[O-])c2)SC1=S)c1ccccc1Cl,4,-15,27,104*,-16,-11
CN1Cc2cc(C(=O)c3cc(Cl)cc(CSc4ncccn4)c3O)cnc2NC1=O,50*,15,24,nt,17,23
Cc1ccccc1NS(=O)(=O)c1ccc(OCC(=O)N2CCCCC2)cc1,-9,8,14,9,10,-2
COc1ccc(C(=O)NC(=S)NCc2ccco2)cc1,10,31,8,1,26,-2
N#Cc1c(-c2ccccc2)nc2n1CCS2,-3,27,-15,6,17,16
Cc1cc(C)c(OCC(=O)Nc2nc(-c3ccccn3)cs2)c(C)c1,97*,-30,2,-13,10,10
CNc1ccc(/C=C2\COc3ccccc3C2=O)cc1[N+](=O)[O-],-4,10,35,19,9,1
COc1ccc(NC(=O)c2ccc(NC(=O)CSc3nc(N)cc(=O)[nH]3)cc2)cc1,nt,5,12,11,15,-1
Cc1ccc(C)c(S(=O)(=O)NNC(=O)c2sc(NS(=O)(=O)c3ccccc3)nc2C)c1,3,1,-6,12,-12,-1
CCC(C(=O)N1CCc2ccccc2C1)n1nc(C)n2c(cc3occc32)c1=O (configuration not stated),-16,1,10,-2,8,-22
Fc1ccc(-[n+]2nc(Nc3ccccc3)sc2-c2c3ccccc3cc3ccccc23)cc1,57*,37,19,-8,29,21
CCN(CC)S(=O)(=O)c1ccc(NC(=O)CO/N=C(\N)c2ccccc2)cc1,-7,14,-2,nt,13,2
Clc1ccccc1OCCCCn1ccnc1,59*,31,8,-8,17,12
CCOc1ccccc1NC(=O)CSc1nc2cc(O)ccc2c(=O)n1-c1ccc(OC)c(OC)c1,24,15,15,-2,14,3
Cn1cccc1-c1cc(C(=O)N/N=C/c2cc(Br)ccc2O)[nH]n1,90*,-22,10,8,29,30
CCCNC(=O)[C@H]1N2C(=O)c3c(ccc(OC)c3OC)C2SC1(C)C (some centres not stated),2,-3,6,9,4,0
SMILES,SKKanGAS inh,tim10-1 inh,NLRP3 yeast inh,PfHsp90 set2,tim23-1 inh,TIM10 inh
Brc1ccc(-c2ccc(/C=N/Nc3nc(N4CCOCC4)nc(N4CCOCC4)n3)o2)cc1,22,3,18,-27,11,7
Cc1c(/C=N/NC(=O)c2ccc(O)cc2)c2ccccn2c1C(=O)c1ccc(F)cc1,52*,5,-5,20,4,1
CCCC1COC(Cn2cncn2)(c2ccc(C)cc2)O1 (configuration not stated),-2,-209,20,99*,-252,-61
Cc1ccccc1-c1cc(C(=O)Nc2sc(C(=O)OC(C)C)c(C)c2C#N)c2ccccc2n1,59*,20,17,9,13,11
CCCCCCCCCCCC(=O)c1c(O)cccc1O,103*,34,5,5,0,-2
CN1CCN(C(c2ccccn2)c2cc(Cl)c3cccnc3c2O)CC1 (configuration not stated),19,-23,37,103*,34,-38
Cc1cccc(Nc2nc(N)nc(CN3CCN(c4ccccc4)CC3)n2)c1,?,17,3,3,9,21
CCc1ccccc1NC(=O)NNS(=O)(=O)c1cc(C)ccc1C,51*,-5,20,6,7,2
COc1ccccc1OCC(=O)Nc1ccncc1,8,-12,-1,23,-5,-2
CCc1ccc(OCC(=O)NC(NC(=S)Nc2ccc(C)cc2C)C(Cl)(Cl)Cl)cc1 (configuration not stated),68*,-15,12,nt,-4,-33
COC(=O)c1[nH]c2cc(OC)ccc2c1NC(=O)CCN1CCCCC1,-4,-6,8,13,-12,1
Oc1cccc2ccc(/C=C/c3ccccc3Cl)nc12,99*,-2,40,100*,27,14
Cc1ccnc(SCc2cc(=O)c(OC(=O)c3ccc(S(=O)(=O)N(C)C)cc3)co2)n1,-4,-12,5,25,6,-28
O=C(CSc1ccccc1)N1CCCC(N2CCN(c3ccccc3)CC2)C1 (configuration not stated),-16,18,12,-16,7,10
Cc1cc(C)n(-c2nc(Nc3ccccc3C(F)(F)F)nc(-n3nc(C)cc3C)n2)n1,135*,38,21,-14,25,32
CCN1CCN(Cc2ccc(NC(=O)c3ccc(C)c(NC(=O)c4c[nH]c5cc(C(F)(F)F)ccc5c4=O)c3)cc2C(F)(F)F)CC1,92*,25,6,-8,6,10
CCOC(=O)Cc1csc(NC(=O)/C=C/c2ccc(OC)cc2)n1,-15,-73,28,44,3,-27
CC(C)CC(=O)Nc1nnc(SCC(=O)NCC2CCCO2)s1 (configuration not stated),39,1,17,-4,6,15
Cc1nn(-c2ccccc2)c2sc(-c3n[nH]c(=S)o3)cc12,80*,18,21,-3,-1,-33
O=C1C(=O)N(c2ccccn2)C(c2ccc(Br)cc2)/C1=C(/O)c1ccc(Br)cc1 (configuration not stated),69*,8,8,5,13,10
CCN(C(=O)COC(=O)/C=C/c1c(C)nn(-c2ccccc2)c1C)c1c(N)n(Cc2ccccc2)c(=O)[nH]c1=O,nt,nt,nt,3,nt,nt
CO/N=C\c1cc(C(=O)c2ccc(Cl)cc2Cl)cn1C,38,11,35,22,17,-21
NCCCn1c(C(=O)c2cc(Cl)c(N)c(Cl)c2)c2ccc(C(F)(F)F)cc2[n+]1[O-],-2,2,33,14,-17,-3
